From PubChem BioAssay (NCI) come the findings set out here.

About 83,000 compounds went through this panel and 20% of them were active in at least one assay; those are over-represented in the sample as a whole.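 Compound tested at a single concentration for 48 hours in 96-well plates; a percent growth value below 10 was scored as active.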 Unmarked numbers belong to inactive results. Active and inactive are the calls of the source.

Among the test systems are EKVX NSCLC; SN12C renal; UO-31 renal; TK-10 renal; ACHN renal; CAKI-1 renal; A498 renal; CCRF-CEM leukemia; MOLT-4 leukemia; SR leukemia.
Common to all, as to experiment: NCI-60 one-dose screen, 48 h (100 = growth as untreated, 0 = no growth, -100 = all killed)
Holding throughout (details): 10 µM unless noted

With `CCCCCCCC/C=C/CCCCCCCC1=NC(C)(C)CN1CCO`, the growth in the test with EKVX NSCLC was 58.5%; with SN12C renal it was 60.9%; with UO-31 renal, -44.8% (active); in the test with TK-10 renal, 59.5%; with ACHN renal it was 24.4%; with CAKI-1 renal, 59.5%. For the same molecule, the growth in the test with A498 renal was 89.2%; in the test with CCRF-CEM leukemia, -38.9% (active); in the test on MOLT-4 leukemia it was -44.4% (active); in the test on SR leukemia it was -43.1% (active).

As to `COc1ccc2c(c1)C(=O)c1c-2c(=O)n(CCCCCCC(=O)NO)c2ccccc12`, the growth is 31.3% with EKVX NSCLC; 8.66% (active) with SN12C renal; -33.8% (active) in the test on UO-31 renal; -9.14% (active) in the test on TK-10 renal; -57.8% (active) in the test with ACHN renal; -55.4% (active) in the test on CAKI-1 renal. The growth is -67.8% (active) with A498 renal, -7.49% (active) with CCRF-CEM leukemia, 4.43% (active) in the test on MOLT-4 leukemia and 5.2% (active) in the test on SR leukemia.

For `S=C(c1ccccc1)N1CCN(c2cccc(Cl)c2)CC1`, the growth in the test on EKVX NSCLC was 99.5%; in the test with SN12C renal, 100%; in the test with UO-31 renal, 93.2%; in the test on TK-10 renal it was 110%; with ACHN renal it was 104%; in the test with CAKI-1 renal it was 88.7%. The growth with A498 renal was 64.6%; in the test with CCRF-CEM leukemia, 84.1%; with MOLT-4 leukemia, 85.2%; in the test with SR leukemia, 82.4%.

As to `CSc1ccc2c(c1)N(CCC1CCCCN1C)c1ccccc1S2` (stereo not given), the growth in the test with EKVX NSCLC is 67.5%; in the test with SN12C renal, 48%; in the test on UO-31 renal it was 28.2%; with TK-10 renal, 66.4%; with ACHN renal, 25.8%; with CAKI-1 renal, 32.9%. Besides, the growth in the test on A498 renal was 84%; in the test with CCRF-CEM leukemia it was 35.3%; in the test with MOLT-4 leukemia, 40.5%; in the test with SR leukemia it was 14.2%.

With `Nc1nc(SCc2ccccc2Cl)c(-c2ccccc2)c(SCc2ccccc2Cl)n1`, the growth with EKVX NSCLC is 97.3%; in the test on SN12C renal it was 104%; in the test on UO-31 renal, 69.9%; with TK-10 renal it was 97.7%; with ACHN renal it was 91.4%; with CAKI-1 renal, 79.6%. The growth in the test with A498 renal is 67.6%; in the test with CCRF-CEM leukemia, 78.4%; with MOLT-4 leukemia it was 90.9%; in the test with SR leukemia, 96.3%.

With `Nc1nc(Cl)c2[nH]cnc2n1`, the growth is 99.5% in the test on EKVX NSCLC; 92.4% in the test on SN12C renal; 93.5% in the test with UO-31 renal; 103% in the test on TK-10 renal; 96.4% in the test on ACHN renal; 89.4% in the test with CAKI-1 renal. In addition, the growth in the test with A498 renal was 95.1%; in the test with CCRF-CEM leukemia it was 115%; in the test with MOLT-4 leukemia it was 114%; in the test on SR leukemia, 95.6%.

For the molecule `CN(C)c1ccc(/C=C\c2ccnc3ccccc23)cc1`, the growth in the test with EKVX NSCLC was 34.5%; in the test with SN12C renal, 76.1%; in the test on UO-31 renal it was 34.6%; in the test with TK-10 renal it was 55.9%; in the test on ACHN renal, 70.6%; in the test with CAKI-1 renal, 77.2%. Also, the growth was 63.9% with A498 renal, 29.5% in the test with CCRF-CEM leukemia, 66.7% in the test on MOLT-4 leukemia and -32.4% (active) in the test on SR leukemia.

On to `O=[N+]([O-])c1ccc(N/N=C\c2ccccc2[N+](=O)[O-])nc1`, for which the growth in the test with EKVX NSCLC was 101%; in the test on SN12C renal, 103%; in the test on UO-31 renal, 97.8%; with TK-10 renal, 116%; with ACHN renal, 102%; in the test with CAKI-1 renal it was 83%. Moreover, the growth is 83.4% with A498 renal, 97.8% in the test with CCRF-CEM leukemia, 93.5% with MOLT-4 leukemia and 92.4% in the test with SR leukemia.

For `CCOC(=O)c1ccccc1OC(=O)NNc1ccccc1`, the growth in the test with EKVX NSCLC was 92.8%; in the test with SN12C renal, 66.4%; in the test on UO-31 renal it was 29.3%; in the test with TK-10 renal, 72.9%; with ACHN renal, 51.9%; with CAKI-1 renal, 25.5%. Besides, the growth with A498 renal was 100%; in the test on CCRF-CEM leukemia, 24.6%; with MOLT-4 leukemia, 17.9%; in the test on SR leukemia it was 27.6%.

As to `O=C(Nc1ccc(C2=NCCCN2)cc1)Nc1ccc(C2=NCCCN2)cc1`, the growth was 64.1% with EKVX NSCLC; 94.8% with SN12C renal; 90.1% with UO-31 renal; 109% with TK-10 renal; 87.7% in the test with ACHN renal; 79.3% in the test on CAKI-1 renal. Further, the growth with A498 renal was 77.4%; in the test with CCRF-CEM leukemia, 73%; in the test on MOLT-4 leukemia, 71.6%; with SR leukemia, 69.8%.

Take `COc1cc2c(cc1OCCCOc1ccc(-c3cc4ccccc4c4ccccc34)cc1)N=C[C@@H]1CCCN1C2=O`: the growth was -74.1% (active) with EKVX NSCLC; -73.5% (active) in the test with SN12C renal; -59.3% (active) with UO-31 renal; -75.6% (active) in the test with TK-10 renal; -85.3% (active) with ACHN renal; -19.6% (active) with CAKI-1 renal. Moreover, the growth in the test on A498 renal is -82.8% (active); in the test with CCRF-CEM leukemia, 6.61% (active); in the test with MOLT-4 leukemia, 17.4%; in the test on SR leukemia it was 102%.

As for `COc1ccc(-c2cn(-c3ccccc3)c(-c3ccccc3)n2)cc1OC`, the growth with EKVX NSCLC is 84.9%; in the test with SN12C renal, 71.9%; in the test on UO-31 renal it was 52.1%; with TK-10 renal, 99.4%; in the test with ACHN renal, 64.4%; with CAKI-1 renal, 79.3%. Moreover, the growth in the test on A498 renal was 104%; in the test on CCRF-CEM leukemia, -66.6% (active); in the test on MOLT-4 leukemia it was 77%; with SR leukemia, 11.3%.

As for `OC(CCC(O)(c1ccccc1)c1ccccc1)(c1ccccc1)c1ccccc1`, the growth was 58.8% in the test with EKVX NSCLC; 88% with SN12C renal; 74.7% in the test on UO-31 renal; 107% with TK-10 renal; 100% with ACHN renal; 44.4% in the test on CAKI-1 renal. The growth is 60.2% in the test with A498 renal, 33.5% in the test with CCRF-CEM leukemia, 18.5% with MOLT-4 leukemia and 79.6% in the test with SR leukemia.

Take `CC(=O)Oc1ccc(C23c4ccccc4C2(OC(C)=O)c2cc(OC(C)=O)ccc23)cc1` (stereo not given): the growth in the test on EKVX NSCLC is 69.4%; in the test with SN12C renal, 81.7%; with UO-31 renal, 11%; in the test on TK-10 renal it was 63.9%; with ACHN renal, 29.4%; with CAKI-1 renal, 85.2%. Besides, the growth was 114% in the test on A498 renal, 41.8% with CCRF-CEM leukemia, 67.6% in the test on MOLT-4 leukemia and -2.28% (active) in the test on SR leukemia.
